From PubChem BioAssay
D2 PAM-1 – positive allosteric modulators of human D2 dopamine receptor | AID 624464 | potentiation, % (test concentration not listed) | P14416 | hit rate 0.23% among 360,000 | DiscoveRx D2 beta-arrestin cells, luminescence, 90 min; 100% = 57 uM dopamine signal; in the data active = potentiation above about 50%; inconclusive = mostly about 30% to 49%
Target sequence (P14416 whole entry, looked up): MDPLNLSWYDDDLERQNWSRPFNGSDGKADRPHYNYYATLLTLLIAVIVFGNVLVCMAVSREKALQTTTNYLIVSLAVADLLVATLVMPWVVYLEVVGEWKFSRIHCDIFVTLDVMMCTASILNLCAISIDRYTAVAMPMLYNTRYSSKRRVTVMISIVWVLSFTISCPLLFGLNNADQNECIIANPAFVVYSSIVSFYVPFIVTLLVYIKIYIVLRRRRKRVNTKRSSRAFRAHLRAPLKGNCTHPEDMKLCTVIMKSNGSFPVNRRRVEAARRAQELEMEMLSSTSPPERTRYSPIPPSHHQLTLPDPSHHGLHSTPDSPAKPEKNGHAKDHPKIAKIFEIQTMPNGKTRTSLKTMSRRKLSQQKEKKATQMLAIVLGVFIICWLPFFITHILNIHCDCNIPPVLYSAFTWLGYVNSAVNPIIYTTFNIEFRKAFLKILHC
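D2 cells co-treated with compound plus 50 nM dopamine (EC20) for 90 min at 37 deg C to detect potentiation. Beta-arrestin recruitment was read as enzyme-fragment luminescence after 1 h at ambient temperature. Full response was set by 57 uM dopamine.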
D2 PAM-2 – D2 dopamine receptor (human) potentiation; hit rate 0.34% among 340,000; P14416; AID 485347; HEK293 T-REx D2, calcium flux, EC20 dopamine potentiation; potentiation, % at 10 µM;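 active = potentiation over 3 SD above the plate norm, cut at about 30% in these data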; also: 0% is about no effect
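Using a no-wash calcium dye in inducible, force-coupled HEK293 Trex cells expressing D2, we tracked fluorescence each second for 180 s after compound, then for 180 s after EC20 dopamine to detect augmented signalling.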
D2 ag-1 – agonists of human D2 dopamine receptor (beta-arrestin) | P14416 | DiscoveRx PathHunter D2 beta-arrestin, luminescence, 90 min; 100% = 57 uM dopamine signal | activation, % (no concentration beside the values) | hit rate 0.084% among 360,000; in the data active = activation above about 40%; inconclusive = between about 15% and that limit
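Agonist mode: compounds alone added to overnight-plated D2 PathHunter cells for 90 min at 37 C, with 57 uM final dopamine (EC100) defining full response. Beta-arrestin recruitment detected by chemiluminescent reagent, read after 1 h at ambient temperature.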
D2 antagonist – D2 dopamine receptor (human) antagonism. AID 485344. HEK293 TREx D2 cells, calcium flux, dopamine EC80. inhibition, % at 10 µM. hit rate 2% among 340,000; in the data active = inhibition above about 30%; inactive = below that, where a call was filed; also: 0% is about no effect
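Tetracycline-induced HEK293 TREx cells expressing D2 receptor forced-coupled to calcium signalling, loaded with no-wash calcium dye. Compounds added and calcium flux read 180 s, then dopamine added at EC80 and read a further 180 s.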
D2 ag-2 – activates the human D2 dopamine receptor. P14416. HEK293 T-REx D2 cells, calcium flux agonist mode. activation, % at 2 µM. hit rate 0.53% among 340,000. AID 485358;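 active = activation over 3 SD above normal in the single-dose calcium agonist read, cut at about 30% in these data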; also: 0% is about no effect
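Agonism is scored from calcium flux in a force-coupled, inducible HEK293 cell line expressing D2, read kinetically for 180 s after compound addition against dopamine controls.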
Starred values were filed as active, the others as inactive; ? = inconclusive; · = no result shown. A selection: hits, their analogues and other compounds. The true share with any hit is near 2.4%.

SMILES	D2 PAM-1	D2 PAM-2	D2 ag-1	D2 antagonist	D2 ag-2
CN1C(=O)CSc2ccc(NC(=O)NCc3ccccc3)cc21	-3	-22	-2	30*	-1
CCCCC(=O)Nc1cc(-c2cn3cccnc3n2)ccc1C	·	11	·	·	0
Cc1sc2ncn(CC(=O)NCc3ccccn3)c(=O)c2c1S(=O)(=O)N1CCOCC1	-6	49*	1	-2	0
Cc1ccc2nc(SCC(=O)NCC3CCCO3)c(C#N)cc2c1 (stereo not given)	4	-12	0	41*	-1
CC(=O)c1cccc(NC(=O)CC(c2ccc(C)cc2)N2Cc3ccccc3C2=O)c1 (stereo not given)	·	-7	·	·	-1
O=c1cc(-c2ccccc2Cl)oc2ccc([N+](=O)[O-])c(O)c12	-11	-8	0	-21	-1
CCOc1ccc(CNC(=O)C2CCN(S(=O)(=O)c3cn(C)cn3)CC2)cc1	·	1	·	·	1
CCCCOC(=O)C1=C(C)NC(=O)NC1c1ccc([N+](=O)[O-])s1 (stereo not given)	58*	5	2	5	2
O=C(NCc1ccco1)C1OCCc2ccccc21 (stereo not given)	0	9	-1	4	1
Cc1cccc(C)c1NC(=O)C(c1cccs1)N(Cc1ccco1)C(=O)Cn1nnc2ccccc21 (stereo not given)	13	35*	-11	5	0
O=C1C(c2cccc(Br)c2)N(CCc2ccccc2)C(=O)CN1C1CCCCC1 (stereo not given)	·	-6	·	·	0
COc1ccccc1CNC(=O)COCc1cc(-c2cccs2)on1	·	4	·	·	-1
C=CCn1cnnc1SCC(=O)Nc1cccnc1Cl	·	-2	·	-2	0
O=C(NC(=S)NCc1ccccc1)c1ccccc1	-8	9	1	36*	-1
ONC(=Nc1ccccc1)c1ccc(Cl)cc1	7	7	1	23	-1
Cc1cccc(C)c1OCCn1c(C2CC(=O)N(Cc3ccc(F)cc3)C2)nc2ccccc21 (stereo not given)	·	9	·	·	1
O=C(NC(=S)N1CCOCC1)C12CC3CCC(CC(C3)C1)C2	4	4	-1	14	1
COc1cccc2c1cc1c(=O)n(CC(=O)N3CCCCC3)nc(C)n12	·	1	·	·	5
O=C(NC1(C(F)(F)F)NC(=O)N(Cc2cccnc2)C1=O)c1ccc(F)cc1 (stereo not given)	-4	39*	2	6	-1
Cc1ccc(N2CC(C(=O)OCc3ccc([N+](=O)[O-])cc3)CC2=O)cc1 (stereo not given)	-2	31*	-1	-16	0
COc1ccc(NS(=O)(=O)c2ccc(N/N=C(\C)c3ccncc3)c([N+](=O)[O-])c2)cc1	15	3	0	79*	0
Cc1ccc2c(c1)C1CN(C)CCC1N2S(=O)(=O)c1ccc(C#N)cc1 (stereo not given)	-32	-5	-3	40*	0
CCCCN1CC(c2nc3ccccc3n2CCCCOc2cccc(C)c2C)CC1=O (stereo not given)	·	2	·	·	1
Cc1ccc(CNC(=O)C(=O)Nc2c3c(nn2-c2ccc(F)cc2)CSC3)cc1	·	15	·	·	2
CCOC(=O)c1c(C)oc2c1c(CN1CCN(C(=O)OCC)CC1)c(O)c1ccccc12	75*	-3	?	5	1
SMILES	D2 PAM-1	D2 PAM-2	D2 ag-1	D2 antagonist	D2 ag-2
COc1ccc(NC(=O)CNC(=O)Cc2ccccc2)cc1	0	32*	6	8	-2
c1ccc(CNc2cnccn2)cc1	-3	41*	1	11	0
CCN(CC(=O)Nc1c(F)cccc1F)C(=O)c1ccc(N2CCOCC2)c([N+](=O)[O-])c1	-17	-4	-3	-12	0
CC1CCCCN1S(=O)(=O)c1ccc2c(c1)oc(=O)n2CC(=O)Nc1ccc(Cl)cc1 (stereo not given)	·	-4	·	·	1
COc1ccc(CC(=O)Nc2sc3c(c2C(N)=O)CCCC3)cc1OC	5	2	6	3	0
CC1(C)Cc2ccccc2-c2nnc(-c3ccc4ccccc4n3)n21	-5	44*	1	0	0
CN(C)C(=O)c1cc(C(=O)Cc2ccccc2)c[nH]1	-13	5	-4	37*	1
O=C(NC1CCN(S(=O)(=O)c2ccc(Cl)cc2)CC1)C1CCCCC1	-12	-6	0	-10	2
CCn1cc(C(=O)O)c(=O)c2cc(F)c(N3CCN(C(=S)NC(=O)c4ccccc4Br)CC3)cc21	-10	31*	-2	6	-2
COc1ccc(OC)c(NC(=O)C(=O)NNC(=O)c2cccs2)c1	5	20	0	38*	0
CCN(CC)CCn1c(NS(=O)(=O)c2ccc(C)cc2)nc2ccccc21	-40	-19	-2	51*	0
CCOc1ccc(-n2c(SCC(=O)NC)nnc2-c2ccco2)cc1	-2	7	2	36*	0
O=C(Cc1cccs1)Nc1ccc(NC(=O)c2ccco2)cc1	1	-11	2	31*	0
NS(=O)(=O)c1ccc(CCNC(=O)COc2ccc3c4c(c(=O)oc3c2)CCC4)cc1	-14	40*	-1	5	0
N#CC(C#N)=C1C=C2C=C(N3CCCCC3)CCC2CC1 (stereo not given)	22	-18	?	87*	132*
C/C(=N\NC(=O)c1c(C)nc2ccccn12)c1ccccc1F	-1	-1	-1	31*	0
O=[N+]([O-])c1ccc(/C=N/NS(=O)(=O)c2ccc(Cl)cc2)o1	3	3	-6	45*	1
Cc1ccc(NC(=O)Cn2ccsc2=N)cc1S(=O)(=O)N(C)C	-15	-24	-3	36*	0
CC(C)c1ccc(C(=O)CC2(O)C(=O)N(CCc3ccccc3)c3ccc(Cl)cc32)cc1 (stereo not given)	·	6	·	·	7
CN(C(=O)COc1ccc(Br)cc1Cl)C1CCCCC1	-11	-8	-2	-9	1
CCOC(=O)N1CCN(C(=O)C(=O)Nc2sc3c(c2C(N)=O)CC(C)(C)OC3)CC1	7	5	-1	33*	0
CCOc1ccc(/C=C2\CCC(C3CCCC3)C2=O)cc1 (stereo not given)	0	-3	2	37*	-1
O=C(COc1ccc(Br)cc1)NCC1COc2ccccc2O1 (stereo not given)	-24	-24	2	33*	0
COc1ccc(-c2noc(-c3ccco3)n2)cc1OC	6	36*	0	-6	1
COc1ccccc1C=NNC(=O)NN=Cc1ccccc1OC	-11	·	-2	·	·
COc1ccc(C)cc1NC(=O)c1cc2c(=O)n3ccccc3nc2n1C	2	11	0	13	1
